Measured values from PubChem BioAssay (NCATS).
A number with no mark means an inactive call. The source made the active and inactive calls. The call rests on the fitted dose curve; in most records, active means well fitted curve in the direction sought with a large enough effect; inconclusive means small, poorly fitted or top-dose-only effect, or effect the other way, or another doubt; inactive means no such curve, though single readings can be large or run the other way.

Assay: Inducers of the Endoplasmic Reticulum Stress Response (ERSR) in human glioma: Validation (AID 504836); further: 0% is about no effect
Details: human glioma cells, ER stress response reporter; series mostly up to 38.3 µM; activation: at the top concentration
Procedure, shortened: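 Stably transfected U87-MG glioma cells carrying a GRP78-based luciferase sensor; 16 h compound incubation. Luminescence end-point read 10 min after Bright-Glo addition at room temperature.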

Row | Compound | activation [%] | outcome
1 | CC(C)NCC(O)c1ccc(NS(C)(=O)=O)cc1 (stereo not given) | -2.63 | –
2 | Nc1ccn([C@@H]2O[C@H](CO)[C@@H](O)C2O)c(=O)n1 (stereo not given in full) | -4.08 | –
3 | CCO/C([O-])=N/c1c[n+](N2CCOCC2)no1 | 0.993 | –
4 | CNCCC=C1c2ccccc2CCc2ccccc21 | -7.33 | –
5 | Nc1cc(=O)[nH]c(N)n1 | 0.0828 | –
6 | CNCC(O)c1ccc(O)c(O)c1 (stereo not given) | -3.67 | –
7 | CCN(CC)CCNC(=O)c1ccc(N)cc1 | -0.55 | –
8 | NC(N)=NC(=O)Cc1c(Cl)cccc1Cl | -3.77 | –
9 | CCn1cc(C(=O)O)c(=O)c2cc(F)c(N3CCNC(C)C3)c(F)c21 (stereo not given) | -0.628 | –
10 | CCC1(C)CC(=O)NC1=O (stereo not given) | -4.67 | –
11 | CC(N=C(NC#N)Nc1ccncc1)C(C)(C)C (stereo not given) | -4.53 | –
12 | NC(N)=Nc1nc(CSCC/C(N)=N/S(N)(=O)=O)cs1 | -2.47 | –
13 | OCCN1CCN(CC/C=C2/c3ccccc3Sc3ccc(C(F)(F)F)cc32)CC1 | -4.59 | –
14 | CCCNC(C)C(=O)Nc1ccccc1C (stereo not given) | -2.81 | –
15 | O=c1[nH]cnc2[nH]ncc12 | -2.7 | –
16 | NCCCCCC(=O)O | -1.03 | –
17 | NC(Cc1ccc(Cl)cc1)C(=O)O (stereo not given) | -3.39 | –
18 | C[N+](C)(C)CCCCCC[N+](C)(C)C | – | inactive

Row | Compound | activation [%] | outcome
19 | CCN1CCC[C@H]1CNC(=O)c1c(O)c(Cl)cc(Cl)c1OC | -0.76 | –
20 | NC1CCN(c2cccc(Cl)n2)CC1 | -2.43 | –
21 | O=C(O)CN(CCN(CC(=O)O)CC(=O)O)CCN(CC(=O)O)CC(=O)O | -2.97 | –
22 | Clc1cccc(Cl)c1NC1=NCCN1 | -1.88 | –
23 | NCCS(=O)(=O)O | -1.34 | –
24 | C[N+](C)(C)CCOC(N)=O | 2.42 | –
25 | CC(C)C[C@H]1C(=O)N2CCC[C@H]2[C@]2(O)O[C@](NC(=O)[C@@H]3C=C4c5cccc6[nH]c(Br)c(c56)C[C@H]4N(C)C3)(C(C)C)C(=O)N12 | 2.76 | –
26 | CC(=O)OCC1=C(C(=O)O)N2C(=O)[C@@H](NC(=O)Cc3cccs3)[C@H]2SC1 | 2.12 | –
27 | CCN1CCCC1CNC(=O)c1cc(S(=O)(=O)CC)c(N)cc1OC (stereo not given) | -3.25 | –
28 | Cc1ccc(Cl)c(Nc2ccccc2C(=O)O)c1Cl | 3.82 | –
29 | N[C@@H](COP(=O)(O)O)C(=O)O | -0.864 | –
30 | CCN(CC)CC#CCOC(=O)C(O)(c1ccccc1)C1CCCCC1 (stereo not given) | -2.55 | –
31 | CCOC(=O)c1cnc2c(cnn2CC)c1NN=C(C)C | -1.91 | –
32 | NC(=O)N1c2ccccc2C=Cc2ccccc21 | -4.4 | –
33 | CC(C)(C)NC[C@H](O)COc1nsnc1N1CCOCC1 | -4.42 | –
34 | C=CC(N)CCC(=O)O (stereo not given) | -3.31 | –
35 | CCN(CC)C(=O)c1ccc(O)c(OC)c1 | -3.7 | –
